Reference: PubChem BioAssay (EPA / NIEHS)
Inconclusive results are not listed. Activity calls are given as the source filed them. The calls were made as follows, unless noted: active = hit-call score of the fitted dose curve at least 0.9, where 1 is the maximum; inactive = score below 0.9.

What was measured:
[1] = IUF_NPC2c_oligodendrocyte_migration_120hr: Leibniz Research Institute for Environmental Medicine (IUF) 120-hour Neural Progenitor Cell Migration Assay for Oligodendrocyte Migration (NPC2c) (AID 2284297);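 also: O4-positive oligodendrocyte migration distance divided by radial glia migration distance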
In short: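 Human fetal neural progenitor spheres (0.3 mm) are plated on poly-D-lysine/laminin in N2 differentiation medium and exposed for 120 h, with half-medium renewal at day 3. Oligodendrocyte (O4+) migration distance comes from ICC imaging, normalised to radial glia migration.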

[2] = IUF_NPC2a_radial_glia_migration_120hr: Leibniz Research Institute for Environmental Medicine (IUF) 120-hour Neural Progenitor Cell Migration Assay for Radial Glia Migration (NPC2a) (AID 2284298)
Method: IUF_NPC2-5 is a cell-based, multiplexed assay that uses hNPC, a human primary neural progenitor cells, with measurements taken at 72 or 120 hours after chemical dosing in a 96-well plate. Human neural progenitor cells (hNPC) are generated from human fetal brain cortex at gestational week (GW) 16-19. In the neural progenitor cell migration and differentiation assay (NPC2-5), hNPCs grown as spheres are plated on an extracellular matrix and migrate and differentiate out of the sphere core. The processes radial glia migration, neuronal and oligodendrocyte migration as well as neuronal differentiation, neuronal morphology and oligodendrocyte differentiation are studied using automated phase contrast imaging and automated fluorescence imaging in combination with high content image analysis. In parallel, the cell viability is assessed using an alamar blue viability assay and the cytotoxicity using a lactate dehydrogenase dependent membrane integrity assay.IUF_NPC2a_radial_glia_migration_120hr is one of 12 assay components measured from the IUF_NPC2-5 assay. The migration distance of radial glia at 120 hr is assessed in um from the edge of the sphere core to the edge of the migration area based on fluorescent images of Hoechst-positive nuclei. With the identification of each nucleus position around the sphere core, migration-related parameters can be calculated. […]

[3] = IUF_NPC2a_radial_glia_migration_72hr: Leibniz Research Institute for Environmental Medicine (IUF) 72-hour Neural Progenitor Cell Migration Assay for Radial Glia Migration (NPC2a) (AID 2284299)
In short: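 Radial glia migration (µm, sphere core edge to migration front, four directions averaged) from brightfield images at 72 h; hNPC spheres differentiating on PDL/laminin in N2 medium, compound exposure at 7 concentrations from plating.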

[4] = IUF_NPC2b_neuronal_migration_120hr: Leibniz Research Institute for Environmental Medicine (IUF) 120-hour Neural Progenitor Cell Migration Assay for Neuron Migration (NPC2b) (AID 2284300)
In short: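 0.3 mm hNPC spheres on poly-D-lysine/laminin in N2 differentiation medium exposed 120 h, half-medium refresh day 3; 7 concentrations, DMSO max 0.1%. Neuron (TUBB3) distance from sphere core by ICC imaging, normalised to radial glia migration.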

[5] = IUF_NPC3_neuronal_differentiation_120hr: Leibniz Research Institute for Environmental Medicine (IUF) 120-hour Neuronal Differentiation Assay (NPC3) (AID 2284301)
In short: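 hNPC spheres, PDL/laminin, DMEM/F12 3:1 + 1% N2, 37C, 5% CO2; 7 concentrations + solvent control, 5 d exposure, half-change day 3. Fix 120 h; TUBB3/Hoechst ICC, CNN neuron calling; % neurons vs nuclei, DMSO-normalized.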

[6] = IUF_NPC4_neurite_length_120hr: Leibniz Research Institute for Environmental Medicine (IUF) 120-hour Neuronal Morphology Assay for Neurite Length (NPC4) (AID 2284302)
In short: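 hNPC spheres (0.3 mm, fetal brain GW 16-19) on PDL/laminin, DMEM:F12 3:1 + 1% N2, 37C 5% CO2; 7 concs + solvent control, day 0-5, half medium change d3; fix 120 h, TUBB3 ICC, mean neurite length um vs DMSO.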

[7] = IUF_NPC5_oligodendrocyte_differentiation_120hr: Leibniz Research Institute for Environmental Medicine (IUF) 120-hour Oligodendrocyte Differentiation Assay (NPC5) (AID 2284304; active = hit-call score of the fitted dose curve at least 0.9, where 1 is the maximum;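 also: share of O4-positive cells among Hoechst nuclei found by CNN image analysis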)
In short: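 Human fetal neural progenitor spheres (0.3 mm) plated on poly-D-lysine/laminin in N2 differentiation medium and exposed for 120 h at 7 concentrations, with half-medium renewal at day 3. O4-positive cells identified by CNN, expressed as percent of Hoechst nuclei.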

[8] = IUF_NPC4_neurite_area_120hr: Leibniz Research Institute for Environmental Medicine (IUF) 120-hour Neuronal Morphology Assay for Neurite Area (NPC4) (AID 2284305; active = hit-call score of the fitted dose curve at least 0.9, where 1 is the maximum)
In short: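 hNPC spheres on PDL/laminin, N2 medium, 37C/5% CO2; dosed day 0, half-medium refresh day 3; fixed 120 h; TUBB3/Hoechst ICC, high-content imaging; neurite area = mean pixels per neuron (nuclei excluded); DMSO baseline, max 0.1%.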

Measured: outcome

CCCCNS(=O)(=O)c1ccccc1
inactive: all assays above

Cc1c(C(=O)c2c[nH]n(C)c2=O)ccc(S(C)(=O)=O)c1C1=NOCC1
inactive: all assays above
